# According to PubChem BioAssay AID624483 (NMMLSC, 2012):
# The campaign covered roughly 360,000 compounds. About 11,000 (3.1%) were called active. Roughly 2% stayed inconclusive and do not appear here. What follows is part of a selection rich in actives, with near analogues and random picks from the rest. Values without a mark were called inactive. No stated cut-off is given here; in the data, active means fluorescence intensity above about 16000; inconclusive means no clear call, values can overlap the other calls; inactive means below that.
# Experiment: counter-screen for toxin protease inhibitors: compound fluorescence, primary screen, artefact control for toxin protease inhibitor project, biochemical, multiplex microsphere, HTS (AID 624483)
# Conditions: compound autofluorescence counterscreen, microsphere flow cytometry; stronger effect = higher value
row,SMILES,fluorescence intensity
1,COc1ccc(OCC(=O)OCCN(C)C)cc1,2140
2,O=C(NCc1ccco1)c1ccc(Cn2c(=O)c3sccc3n(Cc3ccc(F)cc3)c2=O)cc1,5200
3,COC(=O)c1ccccc1NS(=O)(=O)c1ccc2[nH]c(=O)[nH]c2c1,2520
4,Cc1cc(NC(=O)[C@H](C)NC(=O)c2ccco2)ccc1Br,3700
5,COc1ccc(S(=O)(=O)NCCCCOc2ccc(Cl)cc2)cc1,3450
6,COc1ccc(OC)c(S(=O)(=O)NCCC(C)C)c1,4230
7,O=C(O)c1ccccc1-c1cccc2nncn12,3820
8,CC(=O)NS(=O)(=O)c1ccccc1,6630
9,Cc1ccc(NC(=O)CCNS(=O)(=O)c2ccc3c(c2)oc(=O)n3C)cc1C,22000 (active)
10,CCOC(=O)C1=CCC(c2ccc(F)cc2)N(S(=O)(=O)c2ccc(C)cc2)C1 (stereo not drawn),6000
11,COc1ccc(NC(=O)C2(C)Cc3c(-c4cccc(NC(C)=O)c4)ccnc3O2)cc1 (stereo not drawn),3560
12,CCOC(=O)c1ccc(-n2c(CCC(=O)O)ccc2-c2ccccc2)cc1,3600
13,COCCNC(=O)C1(C)CCCN(Cc2cccc(F)c2)C1 (stereo not drawn),2750
14,O=C(Nc1cccc(C(=O)NC2CC2)c1)c1ccc(F)c(S(=O)(=O)N2CCOCC2)c1,6040
15,O=C(c1ccccc1)c1cc(-c2ccccn2)c(N2CCOCC2)s1,25300 (active)
16,Cc1ccc2[nH]c(=O)c(CN(CCCN(C)C)C(=O)Nc3cccc(Cl)c3)cc2c1,21500 (active)
17,COc1ccc(CCn2c(O)c(C=NC3CC3)c(=O)[nH]c2=O)cc1OC,3180
18,CC1CC(C)CN(CC(=O)Nc2ccc(S(N)(=O)=O)cc2)C1 (stereo not drawn),4900
19,CSc1nnc(-c2ccncc2)n1CCCN1CCCC1=O,16700 (active)
20,COc1ccc(OCCNS(=O)(=O)Cc2ccccc2)cc1,2820
21,O=C(CSC1=Nc2ccccc2C2=NC(c3ccccc3)C(=O)N12)NCC1CCCO1 (stereo not drawn),2380
22,CC(C)CNC(=S)NC(=O)c1ccc(Cl)cc1,2350
23,Cc1ccccc1/[N+]([O-])=C/c1ccncc1,3600
24,Cc1ccccc1CS(=O)(=O)CC1(O)CCN(C(=O)c2cccc(C(F)(F)F)c2)CC1,20100 (active)

row,SMILES,fluorescence intensity
1,COC(=O)[C@]12CCCCC=C1N(CCC1=CCCCC1)C(=O)[C@H](CC(=O)N1CCSCC1)C2,5780
2,CCCCCC(=O)N1CCN(S(=O)(=O)c2ccc3c(c2)OCCCO3)CC1,5990
3,O=S(=O)(NCc1ccccn1)c1ccc(Br)s1,18000 (active)
4,C[C@H]1CN([C@@H](C)CO)C(=O)Cc2cc(NS(C)(=O)=O)ccc2O[C@@H]1CN(C)CC1CC1,3570
5,CCN(Cc1cc2cc(C)ccc2[nH]c1=O)S(=O)(=O)c1ccccc1,16600 (active)
6,CC1=C(C(=O)N2CCOCC2)CC(CC(=O)NCc2cccs2)C(=O)N1CCCN1CCCC1=O (stereo not drawn),4160
7,CCCNC(=O)C1(C)CCCN(Cc2cccc(C(F)(F)F)c2)C1 (stereo not drawn),3060
8,Cc1cc(/C=N/NC(N)=O)c(C)n1C1CCCCC1,5160
9,O=C1c2ccccc2C(=O)N1CCCc1nc(-c2ccccc2)no1,21200 (active)
10,C=CCn1c(SCc2ccc(Cl)c(Cl)c2)nnc1C(CO)NC(=O)c1ccc(OC)cc1 (stereo not drawn),2760
11,Nc1scc[n+]1Cc1cccc2cccnc12,3430
12,CCOC(=O)[C@]12CCC=C1N(Cc1ccco1)C(=O)[C@H](CC(=O)NCc1cccc(C(F)(F)F)c1)C2,4290
13,Cc1c(NC(=O)c2coc(=O)c(Br)c2)c(=O)n(-c2ccccc2)n1C,2950
14,NC(c1ccccc1)c1csc(NC(=O)Nc2cccc(C(F)(F)F)c2)n1 (stereo not drawn),3690
15,CN1OC[C@@H]2CN(S(=O)(=O)c3cccc4ccccc34)[C@H](c3ccc(N4CCCCC4)cc3)C[C@@H]21,25600 (active)
16,S=c1[nH]nc2c3c4c(sc3ncn12)CCCC4,2950
17,CCc1nc2c(OCc3ccccc3)cccn2c1N(C)C(=O)c1ccco1,2960
18,NC(=O)COC(=O)c1cc(S(=O)(=O)N2CCN(c3ccccc3)CC2)ccc1Cl,2210
19,COc1ccc(S(=O)(=O)N2CCC(C(=O)NCc3ccco3)CC2)cc1C,3590
20,O=C(NCc1cccnc1)c1ccc2nc([C@@H]3O[C@H](CO)[C@H](O)[C@H](O)[C@H]3O)[nH]c2c1,3590
21,O=C(N1CCCCC1)N1CCN(C(=O)N2CCCCC2)CC1,3210
22,NC(c1csc(NC(=O)Nc2cccc(C(F)(F)F)c2)n1)C1CCCCC1 (stereo not drawn),2870
23,Cc1nnc(SCc2ccc(C(=O)c3ccc(Cl)cc3)o2)n1-c1ccccc1,6940
24,CC1(C(=O)NS(=O)(=O)Cc2cccc(Cl)c2)CCN1C(=O)Cc1ccccc1 (stereo not drawn),3480

row,SMILES,fluorescence intensity
1,Nc1ncnc2c1ncn2[C@@H]1O[C@H](C(=O)N2CCSC2)[C@@H](O)[C@H]1O,5590
2,COc1ccc(C2/C=C\CN(S(=O)(=O)c3cccs3)CC(=O)N2Cc2ccc(F)cc2)cc1 (stereo not drawn),3100
3,CCCCN(C=O)c1c(CC)nc2c(OCCC3CCCCC3)cccn12,3460
4,NS(=O)(=O)c1ccc(CCNC(=O)COC(=O)COc2cccc(C(F)(F)F)c2)cc1,4060
5,COc1cccc(-c2cnc3c(NC(C)=O)cc(-c4cc(F)ccc4OC)cn23)c1,2980
6,COc1ccc(C(C)C)cc1-c1ccc2nncn2c1,3610
7,Cc1ccc(-c2nc3c(C)cc(Br)cn3c2Cc2ccccc2)cc1,4960
8,CCOc1ncccc1C(=O)N(C)CC(=O)Nc1ccc(F)cc1,2630
9,CCOC(=O)C1=CC[C@@H](c2ccccc2)N(S(=O)(=O)c2ccc(C)cc2)[C@H]1c1cccc(OC)c1,6140
10,O=C(Nc1cccc(C(=O)N2CCCC2)c1)c1ccccc1,23500 (active)
11,CCOC(=O)N1CCN(C(=O)COc2ccc3oc4c(c3c2)CCCC4)CC1,4590
12,Cc1ccn(-c2cccc(-n3ccc(C)n3)n2)n1,2160
13,CCC(=O)Nc1nnc(S(=O)(=O)N(CC(C)C)c2ccccc2)s1,3230
14,CSc1ccccc1C(=O)Nc1cccc(C(C)=O)c1,26700 (active)
15,O=C(c1cccc(F)c1)N1CCN(c2ccc([N+](=O)[O-])c3cccnc23)CC1,3360
16,CN(C)CCCn1c(SCc2ccc(Cl)cc2)nnc1-c1ccncc1,3820
17,O=C(NCc1cccnc1)c1cc(C2CCCN(C(=O)CCCc3ccccc3)C2)on1 (stereo not drawn),3480
18,COc1ccccc1CSc1ncc(-c2ccc([N+](=O)[O-])cc2)[nH]1,2560
19,CC(C)CNS(=O)(=O)c1ccc(OCC(=O)Nc2ccc3c(c2)OCO3)c(Cl)c1,16300 (active)
20,O=C(Nc1ccc(Cl)cc1)C1Cc2c(-c3ccc4c(c3)OCO4)ccnc2O1 (stereo not drawn),3410
21,COc1cccc(NC(=O)C2(C)CCN2C(=O)CCC2CCCC2)c1 (stereo not drawn),2920
22,Cc1ccccc1OCc1nnc(SCC(=O)N2c3ccccc3Sc3ccc(Cl)cc32)o1,20200 (active)
23,CC(=O)NC(c1ccccc1)c1nc(-c2cccc(C(C)C)c2)cs1 (stereo not drawn),3400
24,COc1ccc2ccccc2c1CNc1nnnn1C,4610

row,SMILES,fluorescence intensity
1,CC(C)(C)NC(=O)CSC(=Nc1ccccc1F)NC#N,21400 (active)
2,CC(=O)c1c(O)n(C2CCCCCC2)c(=O)[nH]c1=O,2970
3,O=C(NCC1CCCO1)c1cc2c(s1)CCCC2 (stereo not drawn),8290
4,Cc1noc(C)c1CSc1nnc2ccc3ccccc3n12,23000 (active)
5,COc1ccccc1CCNC(=O)c1c(C)nn(CC(C)C)c1Cl,4680
6,COc1ccc(N(CCC#N)S(=O)(=O)c2ccc(Cl)cc2)cc1,19700 (active)
7,Cc1ccc(OCCCC(=O)Nc2ccc(S(=O)(=O)Nc3cc(C)nc(C)n3)cc2)cc1,5510
8,CSc1ccc(/C=N\NC(=O)COc2ccc(Cl)cc2Br)cc1,17700 (active)
9,O=C(O)CCC(=O)N(Cc1ccco1)c1nc(-c2ccccc2)cs1,22500 (active)
10,CN(C)S(=O)(=O)N1CCN(c2ccc([N+](=O)[O-])cc2)CC1,4070
11,CNc1cnc(-c2cc(OC)c(OC)c(OC)c2)cn1,3800
12,Cc1ccc(S(=O)(=O)N(Cc2cc3ccccc3[nH]c2=O)CC2CCCO2)cc1 (stereo not drawn),3240
13,CCc1oc(-c2ccc(OC)cc2)c(C(=O)OCCCCCO)c1C(C)OCCO (stereo not drawn),5030
14,CN(CC(O)COc1ccc(S(=O)(=O)N2CCOCC2)cc1Cl)C1CCCCC1 (stereo not drawn),4510
15,CN(Cc1ccccc1)C(=O)COc1ccccc1,2850
16,CC(C)(C)c1ccc(CN2C(=O)CN=C(c3ccccc3)c3ccccc32)cc1,16300 (active)
17,CCCc1nc2oc3c(=O)[nH]cnc3c2c2c1COC(C)(C)C2,3850
18,CCc1ccc2ncc(C(=O)c3ccccc3)c(N3CCOCC3)c2c1,6180
19,Cc1ccc(N2CCN(/N=C/c3cccs3)CC2)cc1,15100
20,CNc1cncc(-c2cccc(C(=O)N3CCOCC3)c2)n1,3830
21,CN(C)c1nccc(NCc2ccccc2)c1C#N,2510
